Screening results from PubChem.
TDP1 cell CPT – qHTS for Inhibitors of human tyrosyl-DNA phosphodiesterase 1 (TDP1): qHTS in cells in presence of CPT | chicken DT40 Tdp1-/-;hTDP1 cells + 20 nM CPT, ATP luminescence, 48 h | Potency, µM (doses to about 46.2 µM), inactives show top-dose activity change, negative = growth inhibition, most hits filed as inhibitors | 420,000 compounds, 12% hits | AID 686979, 2013; note: % is set by controls: 0 for no effect and ±100 for the full control effect; nearly all actives have a fitted effect of over 55% in size
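Chicken DT40 Tdp1-/- cells complemented with human TDP1, 400 cells/well, exposed to compounds plus 20 nM camptothecin for at least 48 h at 37 C; viability read as ATP content by CellTiter-Glo luminescence.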
DT40 TDP1 no CPT – qHTS for Inhibitors of human tyrosyl-DNA phosphodiesterase 1 (TDP1): qHTS in cells in absence of CPT | DT40 Tdp1-/- hTDP1 cells, no CPT, ATP luminescence, 48 h | Potency, µM (highest dose often 46.2 µM), for the others: top-dose activity change, negative = growth inhibition, usual class: inhibitors | 420,000 compounds, 15% hits; note: % is set by controls: 0 for no effect and ±100 for the full control effect; nearly all actives have a fitted effect of over 55% in size
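A cellular qHTS used chicken DT40 cells lacking endogenous Tdp1 but carrying stably transfected human TDP1. Compounds were applied without camptothecin, and cell growth kinetics were judged by ATP-dependent luminescence after ≥48 hr.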
HT1080 IDH1KD tx – qHTS for induction of synthetic lethality in tumor cells producing 2HG: qHTS for the HT-1080-IDH1KD cell line; HT-1080 IDH1 knockdown viability, ATP luminescence, 48 h; Potency, µM (titrated, usually from 46.1 µM), without a hit: top-dose activity, negative = toxicity, most hits filed as cytotoxic; 360,000 compounds, 2% hits; AID 686971, 2013;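 note: 0% = DMSO wells and -100% = cell-free medium wells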
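CellTiter-Glo luminescence after 48 h compound exposure at 37 degrees C of IDH1-knockdown HT-1080 cells in 5% FBS RPMI. %Activity scaled between DMSO wells and cell-free media wells, with curves fitted and assigned curve classes.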
HT1080-NT tox – qHTS for induction of synthetic lethality in tumor cells producing 2HG: qHTS for the HT-1080-NT fibrosarcoma cell line | HT-1080-NT fibrosarcoma viability, CellTiter-Glo ATP luminescence, 48 h | Potency, µM (highest dose often 46.1 µM), for the others: at the highest dose activity, negative = less viability, actives largely listed as cytotoxic | 360,000 compounds, 1.6% hits;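 note: NT is the 2HG producing partner of a matched IDH1 knockdown line; 0% = DMSO-treated cells and -100% = media-only wells without cells; nearly all actives have a fitted effect of over 55% in size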
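Toxicity toward the 2HG-producing NT line was scored as %Activity, normalised to DMSO and no-cell wells, from CellTiter-Glo luminescence after 48 hours' treatment.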
TGFb inhibitor – qHTS for Inhibitors of TGF-b; Potency, µM (titrated, usually from 46.1 µM), for inactives: at the highest dose activity, negative = inhibition, actives largely listed as inhibitors; 410,000 compounds, 1.2% hits; HepG2 CAGA-GFP TGF-b/SMAD3 reporter, GFP fluorescence, 18 h; TGF-beta stimulated, 500 pg/mL final; note: % is set by controls: 0 for no effect and ±100 for the full control effect; nearly all actives have a fitted effect of over 65% in size
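TGF-beta reporter screen: HEPG2 CAGA-GFP, 1% FBS, 500 pg/mL TGF-beta final, 18 h; per-cell GFP summed per well; curves fitted and categorized by class.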
HepG2 tox – qHTS for Inhibitors of TGF-b: Cytotox Counterscreen. HepG2 CAGA-GFP viability, ATP luminescence, 18 h. Potency, µM (doses to about 46.1 µM), without a hit: at the top dose activity change, negative = cytotoxicity, hits mostly cytotoxic. 410,000 compounds, 0.76% hits. AID 588856, 2011
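HepG2 CAGA-GFP cells (1000/well, DMEM with 1% FBS) received compound, then TGF-beta at 500 pg/mL final, and were incubated 18 hours at 37 degrees C. Viability was read by CellTiter-Glo luminescence. Media-only wells were set as complete cell-killing and DMSO as no toxicity.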
* hit, by the source's call; ? = inconclusive; . = no result shown. An excerpt weighted towards active compounds, which were near 17% of everything screened. Calls come from the whole dose curve; as a rule, active = well fitted curve in the direction sought with a large enough effect; inconclusive = small, poorly fitted or top-dose-only effect, or another doubt; inactive = no such curve, though single readings can be large; an effect the other way counts as inactive or inconclusive. Potency is the fitted concentration of half-maximal effect.

SMILES | TDP1 cell CPT | DT40 TDP1 no CPT | HT1080 IDH1KD tx | HT1080-NT tox | TGFb inhibitor | HepG2 tox
O=C(Nc1ccccc1Oc1ccsc1C(=O)O)c1ccccc1F | 4% | -13% | 9% | 3% | 2% | -2%
NNC(=O)c1oc2ccccc2c1-n1cccc1 | 1% | ? | 4.1µM* | 4.6µM* | ? | 5%
C=C(C)c1cccc(C(C)(C)NC(=O)N2CCN(CC)CC2)c1 | -6% | -17% | 16% | 12% | -2% | 6%
CCCCn1cnc2c(SCc3ccccc3F)nc(N)nc21 | -11% | -28% | -5% | 18% | -10% | -18%
CC(C)NC(=O)C1(C)CCCN1Cc1csc2ccccc12 (stereo not drawn) | ? | ? | -1% | -3% | -11% | -24%
CCN1c2ccccc2-c2nc3ccccc3n2C1c1ccco1 (stereo not drawn) | 21µM* | 16µM* | -9% | 6% | -20% | -11%
Cc1ccc(NC(=O)CSc2ncc3c(n2)-c2ccccc2N(C)S3(=O)=O)c(Cl)c1 | 0.73µM* | 0.65µM* | . | . | ? | 3%
CN1C(=O)/C(=C/c2ccc(-c3ccccc3[N+](=O)[O-])o2)SC1=Nc1ccc(Cl)c(C(=O)O)c1 | ? | -20% | 7% | -3% | -1% | -3%
CCCN1CCN(c2ncnc3sc(C(=O)Nc4cccc(Cl)c4C)c(C)c23)CC1 | ? | 21µM* | . | . | ? | -48%
O=C(NC1CCCCC1)C(c1cccnc1)N(C(=O)c1csnn1)c1ccccc1 (stereo not drawn) | 0% | 2% | 12% | 16% | 3% | 3%
COc1cc(C(C(=O)NC2CCCCC2)N(Cc2ccco2)C(=O)c2cnccn2)cc(OC)c1OC (stereo not drawn) | -4% | -15% | 24% | 25% | -7% | -6%
CCOc1ccc(OCC)c(NC(=O)C2CCN(S(=O)(=O)c3c(C)[nH]c(=O)[nH]c3=O)CC2)c1 | 18µM* | ? | 0% | -2% | 16% | -1%
O=C(NC(=S)NCCOCc1ccc(Cl)cc1)c1cccnc1 | -2% | -12% | 4% | 8% | 12% | 10%
Cc1sc2nc(SCC(=O)OC(C)C)n(C)c(=O)c2c1C | -27% | 23µM* | 8% | 15% | 2% | -1%
Cc1ccc(C2=CN(Cc3ccccc3)CCC2=O)cc1 | 21µM* | ? | -13% | 3% | 3% | -5%
CCCCN(CC)CCCNC(=O)C1CCN(c2ncnc3c2sc2cccc(F)c23)CC1 | 18µM* | 29µM* | 21µM* | 21µM* | ? | -37%
O=C(NC1CCCC1)C(c1cccs1)N(C(=O)c1csnn1)c1ccccc1F (stereo not drawn) | ? | ? | 12% | 12% | 7% | -3%
Cc1cccc(-c2nc(CCNC(=O)c3ccc(Br)o3)cs2)c1 | ? | ? | . | . | 0% | -8%
CN(C)S(=O)(=O)N1CCC(Oc2cccc(C(=O)NC3CCCCC3)c2)CC1 | 18µM* | ? | -23% | -25% | -16% | -26%
Cc1c(N=N/C(C(=O)Nc2ccccc2)=C(/O)c2ccccc2)c(=O)n(-c2ccccc2)n1C | ? | 21µM* | -3% | 2% | 7% | -3%
COc1ccc(C(=O)Nc2ccc(NC(=O)c3ccccn3)cn2)cc1 | -7% | -20% | -7% | -16% | 3% | 4%
COC(=O)c1ccc(=O)c2nc3/c(=C/O)c(O)cc(=O)c3[nH]c12 | 21µM* | ? | -3% | 0% | 17% | 1%
O=C(CCCn1c(=O)[nH]c2cc(Cl)ccc2c1=O)NCCCN1CCN(c2ccc(F)cc2)CC1 | 16µM* | 21µM* | -1% | 0% | ? | -35%
CCNc1cc2n(c(=O)n1)CCc1cc(OC)c(OC)cc1-2 | 0% | -17% | 3% | 0% | 3% | -8%
CC1CCc2nc(NC(=O)c3ccco3)sc2C1 (stereo not drawn) | ? | ? | -15% | -14% | -2% | -40%
SMILES | TDP1 cell CPT | DT40 TDP1 no CPT | HT1080 IDH1KD tx | HT1080-NT tox | TGFb inhibitor | HepG2 tox
CN1CCN(CCCN2c3ccccc3Sc3ccc(S(=O)(=O)N(C)C)cc32)CC1 | 16µM* | 23µM* | 12µM* | 18µM* | ? | 11µM*
CCOc1ccc(-n2c(C)c(C(=O)OC)c3cc(O)ccc32)cc1 | -22% | ? | -1% | -5% | 8% | 15%
CC1(C(=O)NCc2ccc(Cl)cc2)CCN1C(=O)Cc1cccc2ccccc12 (stereo not drawn) | ? | ? | -4% | -22% | ? | -25%
O=C(CSCc1ccccc1)Nc1ccc2c(c1)OCO2 | -23% | -15% | -3% | 4% | 0% | -17%
CC(C)CN(C(=O)COC(=O)CCC(=O)c1ccc(F)cc1)c1c(N)n(Cc2ccccc2)c(=O)[nH]c1=O | 2% | -10% | 1% | 4% | 3% | -5%
Cc1ccc2c(C)nc(Nc3nc(CSc4nnnn4-c4ccccc4)cc(=O)[nH]3)nc2c1 | 5.8µM* | 6.5µM* | ? | ? | ? | -2%
O=C(CSc1nnc(-c2ccc(Cl)s2)o1)N1CCCc2ccccc21 | ? | 16µM* | 23% | 19% | 11% | -1%
N#Cc1c(NC(=O)c2ccccc2)sc2c1CCC2 | 18µM* | 16µM* | ? | ? | 0% | -22%
CCc1ccc(NC(=O)c2ccc3c(=O)n4nc(Nc5ccccc5C)sc4nc3c2)cc1 | 23µM* | 13µM* | . | . | ? | 7%
Cc1cccc(Oc2ccc(Cl)cc2N)c1 | -30% | ? | -17% | -14% | -32% | 20µM*
Cc1ccc(-n2c(SCC(=O)N3CCCc4ccccc43)nnc2-c2cccnc2)c(C)c1 | ? | 23µM* | 0% | 6% | -5% | 0%
COCCCNC(=O)C1CCN(C(=O)c2oc3cc4sc(N(C)C)nc4cc3c2C)CC1 | -16% | -3% | 11% | ? | -1% | 5%
CCc1cccc(C)c1NC(=O)CCOc1ccccc1 | 5% | 2% | 1% | 0% | -2% | -27%
Cc1ccc(C(c2nnnn2Cc2cccs2)N2CCN(Cc3ccc4c(c3)OCO4)CC2)cc1 (stereo not drawn) | 7.3µM* | 9.2µM* | ? | -18% | 0% | -56%
Cc1ccc(Cl)c2sc(NC(=O)C3CC3)nc12 | 5% | 3% | 12% | 16% | ? | 11µM*
